Screen size: about 39,000 compounds; about 3,300 (8.5%) were called active. The sample as a whole holds a higher share of actives than the screen did.

The subject of the test is HepG2. The test is described as follows: cytotoxicity call (relative viability < 0.9). To be noted: 10 µM.
Take `COc1ccc2c3c([nH]c2c1)[C@H](CO)N(C[C@]13CCN(CCc2ccccc2)CC1)C(=O)CN1CCOCC1`: the cytotoxicity call was “inactive”.

Turning to `C[C@@H]1CN([C@H](C)CO)C(=O)c2cccc(NC(=O)Nc3ccc4c(c3)OCO4)c2O[C@H]1CN(C)C(=O)Nc1ccc(C(F)(F)F)cc1`, the cytotoxicity call was “inactive”.

For `C[C@@H]1CCCCO[C@H](CN(C)Cc2ccc(C(F)(F)F)cc2)[C@H](C)CN([C@@H](C)CO)C(=O)c2cc(NC(=O)c3ccncc3)ccc2O1`, the cytotoxicity call is “inactive”.

On to `COc1cc2ncnc(Oc3cccc(NC(=O)Nc4cc(C(C)(C)C(F)(F)F)on4)c3)c2cc1OC`, for which the cytotoxicity call is “inactive”.

In the case of `C[C@@H]1CN([C@@H](C)CO)C(=O)c2cc(NS(C)(=O)=O)ccc2O[C@@H](C)CCCCO[C@@H]1CN(C)S(=O)(=O)c1cn(C)cn1`, the cytotoxicity call is “inactive”.

`CNC[C@@H](O)c1ccc(O)c(O)c1`: the cytotoxicity call was “inactive”.

Consider `O=C(Nc1cc(Cl)ccc1Cl)c1cc(Br)ccc1NS(=O)(=O)c1ccc(Cl)c([N+](=O)[O-])c1`, for which the cytotoxicity call was “active”.

For `C[C@@H]1CN([C@H](C)CO)C(=O)CCCn2nncc2CO[C@@H]1CN(C)S(=O)(=O)c1cccc(C#N)c1`, the cytotoxicity call was “inactive”.

For `C[C@@H]1CN([C@@H](C)CO)C(=O)c2cc(NC(=O)Nc3ccc(F)cc3)ccc2O[C@@H](C)CCCCO[C@@H]1CN(C)S(=O)(=O)c1ccc(F)cc1`, the cytotoxicity call was “inactive”.

Take `C[C@@H]1CCCCO[C@@H](CN(C)Cc2ccc3c(c2)OCO3)[C@@H](C)CN([C@@H](C)CO)C(=O)c2cc(NS(=O)(=O)c3ccc(Cl)cc3)ccc2O1`: the cytotoxicity call was “active”.

On to `O=C(C[C@@H]1CC[C@@H](NC(=O)CN2CCOCC2)[C@H](CO)O1)NCCc1ccncc1`, for which the cytotoxicity call was “inactive”.

In the case of `CCN1CCN(c2ccc(Nc3cc(N(C)C(=O)Nc4c(Cl)c(OC)cc(OC)c4Cl)ncn3)cc2)CC1`, the cytotoxicity call was “active”.

Regarding `Cc1ccc(S(=O)(=O)Nc2ccc3c(c2)C(=O)N([C@@H](C)CO)C[C@H](C)[C@H](CN(C)Cc2ccc(Oc4ccccc4)cc2)O3)cc1`, the cytotoxicity call was “inactive”.

Regarding `C[C@H]1CCCCO[C@H](CN(C)Cc2ccncc2)[C@@H](C)CN([C@@H](C)CO)C(=O)c2cc(NC(=O)Nc3cccc4ccccc34)ccc2O1`, the cytotoxicity call is “inactive”.

Turning to `C[C@@H](CN1CCCCC1)C(=O)NN`, the cytotoxicity call is “inactive”.

As for `C[C@H]1CN([C@@H](C)CO)C(=O)Cc2cc(NC(=O)Nc3ccc(C(F)(F)F)cc3)ccc2O[C@@H]1CN(C)C(=O)NC1CCCCC1`, the cytotoxicity call is “inactive”.

For `C[C@H]1CN([C@@H](C)CO)C(=O)c2c(c3ccccc3n2C)-c2ccccc2CO[C@@H]1CN(C)C(=O)c1ccc(F)cc1`, the cytotoxicity call is “inactive”.

With `COc1ccc(S(=O)(=O)N(C)C[C@@H]2OCc3cnnn3CCCC(=O)N([C@H](C)CO)C[C@H]2C)cc1`, the cytotoxicity call is “inactive”.

As for `C[C@H]1CN([C@@H](C)CO)C(=O)c2cccc(NC(=O)Nc3ccc(C(F)(F)F)cc3)c2O[C@H]1CN(C)Cc1ccc(Cl)c(Cl)c1`, the cytotoxicity call was “inactive”.

As to `C[C@@H]1CN([C@H](C)CO)C(=O)c2cc(NC(=O)Nc3ccccc3)ccc2O[C@@H](C)CCCCO[C@H]1CN(C)Cc1ccc(Cl)c(Cl)c1`, the cytotoxicity call is “active”.

Consider `COCC#Cc1ccc([C@H]2[C@H](CO)N3C(=O)CN(C(=O)c4ccncc4)C[C@@H]23)cc1`, for which the cytotoxicity call was “inactive”.

Consider `C#CCN(O[C@@H](/C=C/[C@@H](O)Cc1ccccc1)C1CC1)[C@@H](Cc1ccc(-n2cc(COc3ccccc3/C=C(C)/C=C/C(=O)NO)nn2)cc1)C(=O)OC`, for which the cytotoxicity call was “inactive”.

`C[C@H]1CCCCO[C@H](CN(C)C(=O)Nc2ccc(F)cc2)[C@@H](C)CN([C@@H](C)CO)C(=O)c2cc(NS(=O)(=O)c3ccc(Cl)cc3)ccc2O1`: the cytotoxicity call was “active”.

Regarding `CCOc1nc2cccc(C(=O)OCc3oc(=O)oc3C)c2n1Cc1ccc(-c2ccccc2-c2noc([O-])n2)cc1.[K+]`, the cytotoxicity call was “inactive”.

For `C[C@@H]1CN([C@@H](C)CO)C(=O)c2cc(C#Cc3ccc(F)cc3)cnc2O[C@@H]1CN(C)CC1CCOCC1`, the cytotoxicity call is “inactive”.

With `COc1cc(F)c(C(C)C)cc1-c1ccc(C(F)(F)F)cc1CN1C(=O)O[C@H](c2cc(C(F)(F)F)cc(C(F)(F)F)c2)[C@@H]1C`, the cytotoxicity call is “inactive”.

Take `C[C@H](CO)N1C[C@H](C)[C@@H](CN(C)Cc2ccc(F)cc2)Oc2cc(C#CC(C)(C)O)ccc2S1(=O)=O`: the cytotoxicity call is “inactive”.

Take `C[C@H](CO)N1C[C@H](C)[C@H](CN(C)CC2CC2)Oc2cc(C#Cc3ccccc3F)ccc2S1(=O)=O`: the cytotoxicity call is “active”.

For `C[C@@H]1CN([C@@H](C)CO)C(=O)c2cc(C#Cc3ccccc3)cnc2O[C@H]1CN(C)S(=O)(=O)c1ccccc1F`, the cytotoxicity call is “active”.

As for `C[C@@H]1CN([C@@H](C)CO)C(=O)c2cc(NS(=O)(=O)c3ccc(F)cc3)ccc2O[C@@H](C)CCCCO[C@H]1CN(C)CC1CCCCC1`, the cytotoxicity call is “inactive”.

For `CCCNC(=O)Nc1ccc2c(c1)OC[C@H](C)N(Cc1ccc(-c3ccccn3)cc1)C[C@H](C)[C@H](OC)CN(C)C2=O`, the cytotoxicity call is “inactive”.

On to `CCC(C)(C)C(=O)C(=O)N1CCCC[C@H]1C(=O)O[C@@H](CCc1ccc(OC)c(OC)c1)c1cccc(OCC(=O)NCCc2ccc(O)cc2)c1`, for which the cytotoxicity call was “inactive”.

Regarding `COc1ccc(S(=O)(=O)N(C)C[C@@H]2Oc3ccc(NC(=O)Cc4ccccc4)cc3CC(=O)N([C@@H](C)CO)C[C@H]2C)cc1`, the cytotoxicity call was “inactive”.

Turning to `COc1ccc(S(=O)(=O)Nc2ccc3c(c2)CC(=O)N([C@H](C)CO)C[C@@H](C)[C@H](CN(C)Cc2ccc(Cl)c(Cl)c2)O3)cc1`, the cytotoxicity call is “active”.

Take `COc1ccc(S(=O)(=O)N(C)C[C@@H]2Oc3ccc(NC(=O)Cn4cnnn4)cc3C(=O)N([C@H](C)CO)C[C@@H]2C)cc1`: the cytotoxicity call was “inactive”.

On to `Cc1ccc(S(=O)(=O)Nc2cccc3c2O[C@@H](CN(C)C(=O)Nc2cccc4ccccc24)[C@@H](C)CN([C@H](C)CO)C3=O)cc1`, for which the cytotoxicity call was “inactive”.

In the case of `Cc1noc(C)c1NC(=O)N(C)C[C@H]1OCCCC[C@H](C)Oc2ccc(NC(=O)c3ccccc3)cc2C(=O)N([C@@H](C)CO)C[C@@H]1C`, the cytotoxicity call was “inactive”.

On to `CO[C@@H]1CN(C)C(=O)c2cc(NC(=O)Nc3cccc(F)c3)ccc2OC[C@@H](C)N(C(=O)Nc2c(C)noc2C)C[C@H]1C`, for which the cytotoxicity call is “inactive”.

Turning to `Cc1noc(C)c1NC(=O)Nc1ccc2c(c1)C(=O)N([C@H](C)CO)C[C@H](C)[C@H](CN(C)C(=O)c1ccccc1)OCCCC[C@@H](C)O2`, the cytotoxicity call was “inactive”.

Regarding `N[C@@H](CSCc1ccccc1Cl)C(=O)O`, the cytotoxicity call was “inactive”.

Regarding `C[C@H]1CN([C@@H](C)CO)C(=O)c2cccc(NS(=O)(=O)c3ccccc3)c2O[C@H]1CN(C)Cc1ccc(Oc2ccccc2)cc1`, the cytotoxicity call was “inactive”.

With `C[C@@H]1CN([C@@H](C)CO)C(=O)Cc2cc(NC(=O)CCC(F)(F)F)ccc2O[C@H]1CN(C)Cc1ccc(C(=O)Nc2ccccc2N)cc1`, the cytotoxicity call was “inactive”.

In the case of `Cc1noc(C)c1S(=O)(=O)N(C)C[C@@H]1OCCCC[C@H](C)Oc2ccc(NC(=O)Nc3cccc4ccccc34)cc2C(=O)N([C@H](C)CO)C[C@@H]1C`, the cytotoxicity call is “inactive”.

For `C=CCC[C@H](Cc1ccc(F)cc1)C(=O)O[C@H](CNC(=O)[C@H](CC=C)CC(=O)N(CCO)Cc1ccccc1)c1ccccc1`, the cytotoxicity call was “inactive”.

As for `CN(c1ncccc1CNc1nc(Nc2ccc3c(c2)CC(=O)N3)ncc1C(F)(F)F)S(C)(=O)=O`, the cytotoxicity call was “active”.

In the case of `C[C@@H]1CCCCO[C@H](CN(C)Cc2ccc(C(F)(F)F)cc2)[C@H](C)CN([C@H](C)CO)C(=O)c2cc(NC(=O)Nc3ccc(F)cc3)ccc2O1`, the cytotoxicity call is “active”.

Turning to `Cc1cc(C(=O)Nc2cccc3c2O[C@@H](CN(C)S(=O)(=O)c2cccs2)[C@@H](C)CN([C@H](C)CO)C3=O)n(C)n1`, the cytotoxicity call was “inactive”.

On to `COc1ccc(S(=O)(=O)N(C)C[C@H]2Oc3ccc(NC(=O)Nc4c(C)noc4C)cc3CC(=O)N([C@@H](C)CO)C[C@@H]2C)cc1`, for which the cytotoxicity call is “inactive”.

`C[C@@H]1CN([C@@H](C)CO)C(=O)c2cc(NC(=O)Nc3ccc(F)cc3)ccc2O[C@H]1CN(C)Cc1ccc(Oc2ccccc2)cc1`: the cytotoxicity call is “inactive”.

As for `C[C@H](CO)N1C[C@H](C)[C@H](CN(C)CC2CCCCC2)OCCCC[C@H](C)Oc2ccc(NC(=O)Cc3ccccc3)cc2C1=O`, the cytotoxicity call is “inactive”.

Consider `COc1ccccc1S(=O)(=O)N(C)C[C@H]1OCc2cn(nn2)CCCC(=O)N([C@@H](C)CO)C[C@@H]1C`, for which the cytotoxicity call is “inactive”.

Turning to `C[C@@H]1CN([C@@H](C)CO)C(=O)c2cccc(NC(=O)Nc3ccccc3)c2O[C@H]1CN(C)Cc1ccc(Oc2ccccc2)cc1`, the cytotoxicity call was “inactive”.

As for `C[C@@H]1CN([C@H](C)CO)C(=O)c2cc(C#CC3(O)CCCC3)cnc2O[C@H]1CN(C)C(=O)Cc1ccccc1`, the cytotoxicity call is “inactive”.

As to `C[C@H]1CN([C@@H](C)CO)C(=O)c2cccc(NC(=O)Nc3ccc(C(F)(F)F)cc3)c2O[C@H]1CN(C)S(C)(=O)=O`, the cytotoxicity call was “inactive”.

As to `COc1cccc(NC(=O)N(C)C[C@H]2Oc3ncc(C#Cc4ccncc4)cc3C(=O)N([C@H](C)CO)C[C@H]2C)c1`, the cytotoxicity call was “active”.

Consider `C#CC1(O)CCC2C3CCC4=CC(=O)CCC4C3CCC21C` (stereo not drawn), for which the cytotoxicity call was “inactive”.

In the case of `O=C(C[C@H]1CC[C@@H]2[C@H](COC[C@@H](O)CN2C(=O)Nc2ccc(F)cc2)O1)NCCCN1CCOCC1`, the cytotoxicity call is “inactive”.

Regarding `CC(=O)c1ccc2c(c1)N(CCCN1CCN(CCO)CC1)c1ccccc1S2.O=C(O)C=CC(=O)O`, the cytotoxicity call was “inactive”.

For the molecule `COc1ccc(S(=O)(=O)N(C)C[C@H]2Oc3ccc(NS(=O)(=O)c4ccc(C)cc4)cc3C(=O)N([C@H](C)CO)C[C@H]2C)cc1`, the cytotoxicity call was “inactive”.

In the case of `CCS(=O)(=O)N1C[C@]2(CN(C2)C(=O)Nc2ccc(cc2F)F)c2c(n(c3cc(ccc23)OC)C)[C@@H]1CO`, the cytotoxicity call was “inactive”.

For the molecule `CC(C)NC(=O)N(C)C[C@@H]1Oc2c(NS(=O)(=O)c3ccc(Cl)cc3)cccc2C(=O)N([C@H](C)CO)C[C@@H]1C`, the cytotoxicity call is “inactive”.

On to `C[C@@H]1CCCCO[C@H](CN(C)CC2CCCCC2)[C@H](C)CN([C@@H](C)CO)C(=O)c2cc(NC(=O)c3ccncc3)ccc2O1`, for which the cytotoxicity call is “inactive”.

As for `COc1ccc(S(=O)(=O)Nc2ccc3c(c2)C(=O)N([C@@H](C)CO)C[C@H](C)[C@@H](CN(C)C(=O)Nc2ccc(F)cc2)OCCCC[C@H](C)O3)cc1`, the cytotoxicity call is “active”.

Regarding `CC(C)NC(=O)Nc1ccc2c(c1)C(=O)N([C@@H](C)CO)C[C@@H](C)[C@@H](CN(C)Cc1ccccc1)OCCCC[C@@H](C)O2`, the cytotoxicity call was “inactive”.

With `C[C@H](CO)N1C[C@H](C)[C@@H](CN(C)C(=O)Nc2ccc(C(F)(F)F)cc2)Oc2ccc(NC(=O)Cc3cn(C)c4ccccc34)cc2CC1=O`, the cytotoxicity call was “inactive”.

For the molecule `COCC(=O)Nc1ccc2c(c1)C(=O)N(C)C[C@H](OC)[C@H](C)CN(C(=O)Cc1cccnc1)[C@@H](C)CO2`, the cytotoxicity call is “inactive”.

For the molecule `C[C@@H]1CCCCO[C@H](CN(C)Cc2ccc(C(F)(F)F)cc2)[C@@H](C)CN([C@H](C)CO)C(=O)c2cc(NS(=O)(=O)c3cccs3)ccc2O1`, the cytotoxicity call is “inactive”.

With `COc1ccc(NC(=O)Nc2ccc3c(c2)C(=O)N([C@@H](C)CO)C[C@@H](C)[C@H](CN(C)C(=O)Nc2ccccc2)OCCCC[C@H](C)O3)cc1`, the cytotoxicity call is “inactive”.

Take `Cc1ccc(S(=O)(=O)N(C)C[C@H]2Oc3ccc(NC(=O)Nc4ccc(C(F)(F)F)cc4)cc3CC(=O)N([C@H](C)CO)C[C@H]2C)cc1`: the cytotoxicity call was “active”.

Regarding `CC(=O)N(C)C1(c2ccccc2)CCN(CCC[C@]2(c3ccc(Cl)c(Cl)c3)CCCN(C(=O)c3ccccc3)C2)CC1`, the cytotoxicity call was “active”.

With `C[C@@H]1CN([C@@H](C)CO)C(=O)c2cc(C#CCN(C)C)cnc2O[C@@H]1CN(C)C(=O)Nc1cc(F)ccc1F`, the cytotoxicity call was “inactive”.

As for `Cc1ccc(S(=O)(=O)Nc2cccc3c2O[C@@H](CN(C)Cc2ccc(-c4ccccc4)cc2)[C@@H](C)CN([C@@H](C)CO)C3=O)cc1`, the cytotoxicity call was “inactive”.

In the case of `C[C@@H]1CN([C@H](C)CO)C(=O)c2cc(-c3cncnc3)cnc2O[C@@H]1CN(C)C(=O)Nc1ccc2c(c1)OCO2`, the cytotoxicity call is “inactive”.

Values taken from the antibiotic and cytotoxicity screens of Wong et al. (2023).
